The values below come from the supplement of paper PMC7411640.

The structures appear in SMILES notation. Where a name gives a salt, the structure may show the parent alone.

The subject of the assay is MDA-MB-468. Put plainly: phospho-S6 immunofluorescence (DAPI-normalised), per-plate z-score; higher = higher phospho-S6 signal (less pathway suppression). To be noted: co-treatment: GDC0941 450 nM; 24 h. The procedure:
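GPCR-targeted compound library (MedChemExpress HY-L006) tested on MDA-MB-468 PTEN-null TNBC cells in 384-well plates at 0.1, 1 or 10 uM, combined with vehicle, GDC0941 450 nM or lapatinib 1 uM, for 24 h. Phospho-S6 (S240/244) immunofluorescence normalised to DAPI and expressed as a per-plate z-score; values are the mean of biological triplicates.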
Consider `CN1CCc2c(c3ccccc3n2Cc2ccccc2)C1` [Mebhydrolin (napadisylate)] (compound 10 µM), for which the “phospho-S6 immunofluorescence (z-score)” value is -0.29. Take `Cc1c(Cc2ccc3ccccc3n2)c2cc(F)ccc2n1CC(=O)O` (compound 10 µM): the “phospho-S6 immunofluorescence (z-score)” value was determined as 0.

On to `O=c1ccccn1CC1(O)CCN(Cc2ccccc2)CC1` (compound 10 µM), for which the “phospho-S6 immunofluorescence (z-score)” value was 0.52.

`COc1cc(C(=O)NS(=O)(=O)c2ccccc2C)ccc1Cc1cn(C)c2ccc(NC(=O)OC3CCCC3)cc12` [Zafirlukast] (compound 10 µM): the “phospho-S6 immunofluorescence (z-score)” value is -2.01. Turning to `Cc1cc(NC(=O)Nc2ccc(N(C)C)cc2)c2cc(F)cc(F)c2n1` (compound 10 µM), the “phospho-S6 immunofluorescence (z-score)” value was -2.07. Next, `CC(=O)OCC(=O)[C@@]12N=C(C)O[C@@H]1C[C@H]1[C@@H]3CCC4=CC(=O)C=C[C@]4(C)[C@H]3[C@@H](O)C[C@@]12C` [Deflazacort] (compound 10 µM): -0.99; `COC(=O)[C@H]1[C@H]2C[C@H]3c4[nH]c5ccccc5c4CCN3C[C@H]2CC[C@@H]1O` [Rauwolscine (hydrochloride)] (compound 10 µM): 0.42; `Cc1c(C(=O)NN2CCCCC2)nn(-c2ccc(Cl)cc2Cl)c1-c1ccc(Cl)cc1` [Rimonabant (Hydrochloride)] (compound 10 µM): -3.49.

`OCCN1CCN(CCCN2c3ccccc3Sc3ccc(C(F)(F)F)cc32)CC1` [Fluphenazine (dihydrochloride)] (compound 10 µM): the “phospho-S6 immunofluorescence (z-score)” value was -3.94. Consider `CCCN(CCc1cccs1)C1CCc2c(O)cccc2C1` (racemic) [rac-Rotigotine (Hydrochloride)] (compound 10 µM), for which the “phospho-S6 immunofluorescence (z-score)” value was -0.62. Next, `CC(N)(C(=O)O)c1ccc(C(=O)O)cc1` (racemic) (compound 10 µM): 0.62; `COc1cc2nc(N3CCN(C(=O)C4COc5ccccc5O4)CC3)nc(N)c2cc1OC` (configuration not stated) [Doxazosin (mesylate)] (compound 10 µM): -3.46. Next, `O=C(NC(Cc1cc(=O)[nH]c2ccccc12)C(=O)O)c1ccc(Cl)cc1` (configuration not stated) [Rebamipide] (compound 10 µM): 0.69.

Take `OCCNC1CCCc2c1[nH]c1ccc(-c3ccccc3)cc21` (configuration not stated) (compound 10 µM): the “phospho-S6 immunofluorescence (z-score)” value was -5.16. The result for `COc1cc(N)cn[n+]1-c1ccccc1` [Amezinium (methylsulfate)] (compound 10 µM) reads -0.21; that for `CN(C)CCSSCCNC(=O)C1CCN(C(=O)CSc2ccc(Cl)cc2)CC1` [6H05 (trifluoroacetate)] (compound 10 µM), -1.17.

As for `CCOc1ccccc1OCCN[C@H](C)Cc1ccc(OC)c(S(N)(=O)=O)c1` [Tamsulosin] (compound 10 µM), the “phospho-S6 immunofluorescence (z-score)” value was -1.32.

`O=C(O)COCCN1CCN(C(c2ccccc2)c2ccc(Cl)cc2)CC1` (configuration not stated) [Cetirizine (dihydrochloride)] (compound 10 µM): the “phospho-S6 immunofluorescence (z-score)” value was -0.15.

`C[C@]12CCC(=O)C=C1CC[C@@H]1[C@@H]2C(=O)C[C@@]2(C)[C@H]1CC[C@]2(O)C(=O)CO` [Cortisone] (compound 10 µM): the “phospho-S6 immunofluorescence (z-score)” value amounted to 0.47.

Turning to `CC(CN1c2ccccc2Sc2ccccc21)N(C)C` (configuration not stated) [Promethazine (hydrochloride)] (compound 10 µM), the “phospho-S6 immunofluorescence (z-score)” value was -1.86.

In the case of `c1ccc2c(c1)CCCC2C1=NCCN1` (configuration not stated) [Tetrahydrozoline (hydrochloride)] (compound 10 µM), the “phospho-S6 immunofluorescence (z-score)” value turned out to be 0.32.

For the compound `O=c1cc(C(Cl)(Cl)Cl)oc2ccc(Cl)cc12` (compound 10 µM), the “phospho-S6 immunofluorescence (z-score)” value is 0.54. Take `Clc1ccc(Cn2c(CN3CCCC3)nc3ccccc32)cc1` [Clemizole (hydrochloride)] (compound 10 µM): the “phospho-S6 immunofluorescence (z-score)” value is -3.06. On to `COc1cc2nc(N3CCN(C(=O)C4CCCO4)CC3)nc(N)c2cc1OC` (configuration not stated) [Terazosin (hydrochloride dihydrate)] (compound 10 µM), for which the “phospho-S6 immunofluorescence (z-score)” value came out at 0.82. The result for `CC(C)=CCC/C(C)=C/CC/C(C)=C/CSc1ccccc1C(=O)O` [Salirasib] (compound 10 µM) reads 0.9; that for `COc1ccc(C2CC(c3ccccc3)=NN2c2ccc(S(N)(=O)=O)cc2)cc1` (configuration not stated) (compound 10 µM), -3.22; that for `CC(=O)OCC(=O)[C@@]12OC(C)(C)O[C@@H]1C[C@H]1[C@@H]3C[C@H](F)C4=CC(=O)C=C[C@]4(C)[C@@]3(F)[C@@H](O)C[C@@]12C` [Fluocinonide] (compound 10 µM), -0.28.

`O=C(N[C@H]1CCN(C(=O)c2cc(C(F)(F)F)cc(C(F)(F)F)c2)[C@H](Cc2ccc(Cl)cc2)C1)c1ccnc2ccccc12` (compound 10 µM): the “phospho-S6 immunofluorescence (z-score)” value is -1.97.

As to `Nc1nc2c(cnn2CCc2ccccc2)c2nc(-c3ccco3)nn12` (compound 10 µM), the “phospho-S6 immunofluorescence (z-score)” value was -0.2. Next, `Brc1c(NC2=NCCN2)ccc2nccnc12` [UK 14,304 (tartrate)] (compound 10 µM): 0.91; `O=C(Nc1cccc(Cl)c1)c1ccccn1` (compound 10 µM): -1.46. Next, `CCN(CCCc1ccccc1)CCCc1ccccc1` [Alverine (citrate)] (compound 10 µM): -0.52; `CC(C)NCC(O)COc1ccc(CC(N)=O)cc1` (configuration not stated) [Atenolol] (compound 10 µM): 0.35; `Cc1c(C(=O)NN2CCCCC2)nn(-c2ccc(Cl)cc2Cl)c1-c1ccc(I)cc1` (compound 10 µM): -1.91. Next, `CC(C[N+](C)(C)C)OC(N)=O` (configuration not stated) [Bethanechol (chloride)] (compound 10 µM): 0.67; `CCC1(c2c[nH]cn2)Cc2ccccc2C1` [Atipamezole] (compound 10 µM): 0.08.

For the compound `C[C@H](Nc1cc(NS(=O)(=O)N2CCC2)nc(SCc2cccc(F)c2F)n1)[C@@H](O)CO` (compound 10 µM), the “phospho-S6 immunofluorescence (z-score)” value is -1.17.
